Among all 5,500 compounds or so, about 2,000 (36%) were called active. Inconclusive results (about 18%) are left out. Rule as the data show it: active = normalized growth mostly below about 0.91 (no sharp cut-off); inconclusive = no clear call, values can overlap the other calls; inactive = mostly above about 0.92. The list shows a part of the results.
Assay: chemical genetic growth profiling, strain panel (AID 1159580);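 also: tested at 20 µM; growth read once vehicle control cultures reached saturation at 30 °C; 1 = growth at the plate median or of vehicle wells; lower values mean less growth of the strain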
Conditions: S. cerevisiae deletion strains, growth OD
[1] = locus YHR030C, strain SLT2, active compounds read low
[2] = locus YHR079C, strain IRE1, active compounds read low
[3] = locus YJL095W, strain BCK1, active compounds read low
[4] = locus YJR066W, strain TOR1, active compounds read low
[5] = locus YLR113W, strain HOG1, active compounds read low
[6] = locus YNL183C, strain NPR1, active compounds read low
[7] = locus YOR231W, strain MKK1, active compounds read low
[8] = locus YPL256C, strain CLN2, active compounds read low

Measured: normalized growth

CCOc1ccc2nc3cc(N)ccc3c(N)c2c1
inactive: locus YBR171W, strain sec66, active compounds read low 1.07 | locus YDL005C, strain med2, active compounds read low 0.981 | locus YDR001C, strain nth1, active compounds read low 0.94 | locus YDR137W, strain rgp1, active compounds read low 0.985 | locus YDR159W, strain sac3, active compounds read low 1.06 | locus YDR334W, strain swr1, active compounds read low 1.03 | locus YDR392W, strain spt3, active compounds read low 0.803 | locus YEL061C, strain CIN8 (second series), active compounds read low 0.997 | locus YER111C, strain swi4, active compounds read low 0.987 | locus YGL167C, strain pmr1, active compounds read low 1.03 | locus YGL240W, strain doc1, active compounds read low 1.06 | [1] 0.967 | [2] 0.89 | [3] 0.935 | locus YJL115W, strain asf1, active compounds read low 0.987 | locus YJL154C, strain vps35, active compounds read low 0.97 | [4] 0.851 | [5] 0.961 | locus YLR262C, strain YPT6 (second series), active compounds read low 0.891 | locus YLR357W, strain rsc2, active compounds read low 1.09 | locus YMR125W, strain sto1, active compounds read low 0.892 | [6] 0.875 | locus YNL322C, strain KRE1 (second series), active compounds read low 1 | locus YNR049C, strain mso1, active compounds read low 1 | [7] 0.901 | [8] 1.03
active: locus YAL021C, strain ccr4, active compounds read low 0.749 | locus YAL026C, strain drs2, active compounds read low 0.607 | locus YAL030W, strain snc1, active compounds read low 0.63 | locus YBL061C, strain skt5, active compounds read low 0.745 | locus YBR009C, strain hhf1, active compounds read low 0.353 | locus YBR023C, strain chs3, active compounds read low 0.721 | locus YBR231C, strain swc5, active compounds read low 0.702 | locus YBR279W, strain paf1, active compounds read low 0.51 | locus YCL011C, strain gbp2, active compounds read low 0.447 | locus YCL016C, strain dcc1, active compounds read low 0.462 | locus YCL061C, strain MRC1, active compounds read low 0.846 | locus YCL069W, strain vba3, active compounds read low 0.834 | locus YCR088W, strain abp1, active compounds read low 0.695 | locus YDL040C, strain nat1, active compounds read low 0.779 | locus YDR069C, strain doa4, active compounds read low 0.696 | locus YDR195W, strain ref2 0.823 | locus YDR297W, strain sur2, active compounds read low 0.705 | locus YDR335W, strain msn5, active compounds read low 0.907 | locus YEL003W, strain gim4, active compounds read low 0.534 | locus YEL037C, strain rad23, active compounds read low 0.785 | locus YER015W, strain faa2, active compounds read low 0.641 | locus YER016W, strain bim1, active compounds read low 0.679 | locus YER155C, strain BEM2 (second series), active compounds read low 0.856 | locus YFR010W, strain ubp6, active compounds read low 0.683 | locus YGL173C, strain kem1, active compounds read low 0.677 | locus YGL227W, strain vid30, active compounds read low 0.754 | locus YGL253W, strain hxk2, active compounds read low 0.761 | locus YHR013C, strain ard1, active compounds read low 0.747 | locus YHR027C, strain rpn1, active compounds read low 0.618 | locus YHR142W, strain chs7, active compounds read low 0.801 | locus YJL092W, strain hpr5, active compounds read low 0.803 | locus YJL095W, strain BCK1 (second series), active compounds read low 0.785 | locus YJL129C, strain trk1, active compounds read low 0.648 | locus YJL164C, strain tpk1, active compounds read low 0.379 | locus YJL166W, strain qcr8, active compounds read low 0.583 | locus YJL187C, strain SWE1, active compounds read low 0.846 | locus YKL160W, strain elf1, active compounds read low 0.733 | locus YKR026C, strain gcn3, active compounds read low 0.864 | locus YKR091W, strain srl3, active compounds read low 0.875 | locus YLL001W, strain dnm1, active compounds read low 0.662 | locus YLL026W, active compounds read low 0.508 | locus YLL041C, strain sdh2, active compounds read low 0.863 | locus YLR027C, strain aat2, active compounds read low 0.481 | locus YLR221C, strain rsa3, active compounds read low 0.541 | locus YLR258W, strain gsy2, active compounds read low 0.529 | locus YLR320W, strain mms22, active compounds read low 0.742 | locus YLR342W, strain FKS1, active compounds read low 0.866 | locus YLR370C, strain arc18, active compounds read low 0.704 | locus YLR384C, strain iki3, active compounds read low 0.85 | locus YML120C, strain ndi1, active compounds read low 0.252 | locus YMR058W, strain fet3, active compounds read low 0.587 | locus YMR129W, active compounds read low 0.659 | locus YMR205C, strain PFK2, active compounds read low 0.751 | locus YMR231W, strain pep5, active compounds read low 0.883 | locus YNL071W, strain lat1, active compounds read low 0.909 | locus YNL209W, strain ssb2, active compounds read low 0.53 | locus YNL248C, strain rpa49, active compounds read low 0.827 | locus YOR001W, strain rrp6, active compounds read low 0.365 | locus YOR070C, strain gyp1, active compounds read low 0.607 | locus YOR080W, strain dia2, active compounds read low 0.876 | locus YOR083W, strain WHI5, active compounds read low 0.58 | locus YOR106W, strain vam3, active compounds read low 0.489 | locus YOR265W, strain rbl2, active compounds read low 0.61 | locus YOR270C, strain vph1, active compounds read low 0.707 | locus YOR290C, strain snf2, active compounds read low 0.441 | locus YPL051W, strain arl3, active compounds read low 0.653 | locus YPL078C, strain atp4, active compounds read low 0.813 | locus YPL106C, strain sse1, active compounds read low 0.719 | locus YPL240C, strain hsp82, active compounds read low 0.623

CCOc1ccc2nc(S(N)(=O)=O)sc2c1
inactive: [1] 0.978 | [2] 0.969 | [3] 1.02 | [4] 0.924 | [5] 1.05 | [6] 0.927 | [7] 0.955 | [8] 0.963
